# Screening results (PubChem BioAssay)
# This is a sample that favours compounds with a hit; in the whole collection about 2.3% have one here.
# mut p53 react: mutant p53 pathway reactivation | SW480 PUMA-promoter luciferase | activation, % at 9.98 µM | 1.5% of 28,000 active | AID 624151; in the data active = activation above about 52%
# ID4 binder: binders of human ID4 protein. calls only. AID 624137. 1.2% of 31,000 active. P47928. small molecule microarray, Flag-ID4 binding, fluorescence F/B; call rule not given here;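 also: a binder raises fluorescence above local background on the spot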
# Target sequence (P47928 whole entry, looked up): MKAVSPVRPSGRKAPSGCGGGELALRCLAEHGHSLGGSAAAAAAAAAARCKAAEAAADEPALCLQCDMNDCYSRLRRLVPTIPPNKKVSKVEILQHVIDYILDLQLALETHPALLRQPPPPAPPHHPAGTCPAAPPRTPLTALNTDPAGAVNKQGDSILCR
# * marks the source's active call; other numbers are inactive results; i = inactive; . = no result shown; + = active, no number.
SMILES,mut p53 react,ID4 binder
C[C@H](CO)N1C[C@H](C)[C@@H](CN(C)S(=O)(=O)c2ccc(Cl)cc2)Oc2ccc(NC(=O)NC3CCCCC3)cc2C1=O,-0.2,+
COc1cc(OC)c(NC(=O)COc2ccc([N+](=O)[O-])cc2)cc1Cl,-4.0,i
COc1ccc(-c2csc3ncn(CC(=O)Nc4sc5c(c4C#N)CCC5)c(=O)c23)cc1OC,-7.8,+
Cc1nnc(SCC(=O)c2c(C)[nH]c3ccccc23)s1,49.4,i
Cc1ccc(OCC(=O)Nc2ccccc2C#N)cc1C,83.3*,i
C[C@@H]1CCCCO[C@H](CN(C)C(=O)C2CCCCC2)[C@@H](C)CN([C@@H](C)CO)C(=O)c2cc(NC(=O)c3ccncc3)ccc2O1,4.0,+
CC(C)(C)c1cc(C(=O)CSc2nc3ccccc3[nH]2)cc(C(C)(C)C)c1O,-15.1,i
Cn1c(SCC(=O)Nc2ccc3c(c2)oc2ccccc23)nc2ccccc2c1=O,30.4,i
